From PubChem BioAssay (NCI)
Compounds without any hit were thinned out: in the full panel of roughly 83,000, 20% have a hit.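 Cells were grown in 96-well plates and exposed to the test compound at a single concentration for 48 hours; results are reported as percent growth, with values below 10 considered active.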 Unmarked numbers belong to inactive results. Calls of active or inactive are those of the source.

Tests used:
Assay in all cases: NCI-60 one-dose screen, 48 h (100 = growth as untreated, 0 = no growth, -100 = all killed)
Details in all cases: 10 µM unless noted
SK-MEL-2 melanoma = system: SK-MEL-2 melanoma
SN12C renal = system: SN12C renal
TK-10 renal = system: TK-10 renal
ACHN renal = system: ACHN renal
CAKI-1 renal = system: CAKI-1 renal
A498 renal = system: A498 renal
MOLT-4 leukemia = system: MOLT-4 leukemia
EKVX NSCLC = system: EKVX NSCLC
UO-31 renal = system: UO-31 renal
CCRF-CEM leukemia = system: CCRF-CEM leukemia

SMILES	growth (SK-MEL-2 melanoma)	growth (SN12C renal)	growth (TK-10 renal)	growth (ACHN renal)	growth (CAKI-1 renal)	growth (A498 renal)	growth (MOLT-4 leukemia)	growth (EKVX NSCLC)	growth (UO-31 renal)	growth (CCRF-CEM leukemia)
CSc1nc2nc3c(nc2c(=O)n1C)C(=O)c1ccccc1C3=O	-64.9% (active)	-76.7% (active)	-79.1% (active)	-95% (active)	-35.3% (active)	-75.3% (active)	-11.9% (active)			
O=C1NC(=S)S/C1=C\c1cc(Br)ccc1O		102%	107%	93.5%	99.5%	76%	107%	107%	67.6%	79.2%
COc1cc(-c2n[nH]nc2-c2ccccn2)cc(OC)c1OC		89.7%	151%	94.8%	124%	118%	96.6%	94.6%	87.7%	97.7%
COC(=O)[C@H](Cc1cn(C)cn1)NC(=O)[C@H](Cc1ccccc1)NC(=O)Nc1cc(C(F)(F)F)cc(C(F)(F)F)c1	-94.9% [100 µM] (active)		-97.9% [100 µM] (active)	-96.3% [100 µM] (active)		-90.6% [100 µM] (active)	-55% [100 µM] (active)		-93.4% [100 µM] (active)	
COc1cccc(C=Nc2cc(C(C)C)c(O)cc2C)c1O	102%	95%	99.8%	100%		75.7%	98.2%		72.4%	35%
Cc1cn(C(C=O)OC(C=O)CO)c(=O)[nH]c1=O (centres undefined)	104%	102%	103%	107%	105%	111%	104%			98.4%
Nc1nc2c(nnn2Cc2ccc(Cl)c(Cl)c2)c(=O)[nH]1	90.1%	89.9%	103%	92.4%		85.5%	93.8%		69.2%	81.2%
O=C(CN1CCN(c2ccc(Cl)cc2)CC1)N1CCN(c2nnc(-c3ccccc3)c(-c3ccccc3)n2)CC1		49.5%	68.8%	39.3%	92.6%	45.4%	-35.1% (active)	29.9%	14.6%	20.4%
FC(F)(F)c1cc(-c2nnc3n2N=C(N2CCCC2)CS3)cc(C(F)(F)F)c1		69.2%	-22.1% (active)	47.1%	87.7%	10.6%	90.5%	80.6%	48.8%	86.4%
C1CCC(C(CC2CCCCN2)C2CCCCC2)CC1 (centres undefined)	64.2%	20.8%	21.2%		5.48% (active)	51.1%			11.9%	4.88% (active)
CC[N+](CCCCCCCCCC[N+](CC)(c1ccccn1)c1ccccn1)(c1ccccn1)c1ccccn1	-58.6% (active)		-3% (active)	20.9%	24.2%	-2.28% (active)	-8.33% (active)		26.4%	
CCCCCc1c(C)[nH]c(/C=C2\N=C(c3ccc[nH]3)C=C2Oc2ccccc2)c1C	-63.3% [100 µM] (active)	-63.4% [100 µM] (active)	-62% [100 µM] (active)	-61% [100 µM] (active)	-62.8% [100 µM] (active)	-75.3% [100 µM] (active)	-40.2% [100 µM] (active)		-70.1% [100 µM] (active)	
COc1ccc(CNC(=O)c2c(C)n([O-])c3ccc(OC)cc3[n+]2=O)cc1		108%	104%	111%	230%	104%	103%	87.8%	21.9%	100%
Cc1cc(C)c2c(N)c3cccc(C)c3nc2n1		6.82% (active)	-1.3% (active)	5.96% (active)		-57.2% (active)	-10.5% (active)	3.6% (active)	-84.5% (active)	1.26% (active)
O=C(/C=C/c1ccc(C(F)(F)F)cc1)c1ccc(Nc2nc(NCCO)nc(NCCO)n2)cc1		65.7%	54.8%	83.7%		82.1%	34.5%	79.5%	44.2%	7.48% (active)
COc1ccc(N2CCN(CC(=O)N3CCN(c4nnc(-c5ccc(Cl)cc5)c(-c5ccc(Cl)cc5)n4)CC3)CC2)cc1		67.7%	84.2%	52.3%	147%		-21.2% (active)	53.4%	21.2%	20.6%
O=CN1N=C(c2ccc(Cl)cc2)CC1c1cccc(Nc2ccnc3cc(Cl)ccc23)c1 (centres undefined)		34.5%	23%	31.5%		9.76% (active)	4.5% (active)	30.3%	19.5%	13.6%
COc1ccc(C2=NN(C(C)=O)C(c3cccc(Nc4ccnc5cc(Cl)ccc45)c3)C2)cc1 (centres undefined)		48.5%	58.3%	60.8%		33.1%	22.3%	64.7%	37.5%	40.8%
O=C(/C=C/c1cccc(O)c1)c1cccc(-n2cc(-c3ccccc3)[nH]c2=O)c1		-12.9% (active)	12.4%	-75.8% (active)	8.38% (active)	90.6%	-7.37% (active)	66.8%	-73.5% (active)	-3.86% (active)
O=C(CNC(=O)c1cccc2ccccc12)Nc1ccccc1Oc1cccc(O)c1		49% [5 µM]	42% [5 µM]	51% [5 µM]		11.5% [5 µM]	11.9% [5 µM]	47.2% [5 µM]	44.5% [5 µM]	15.1% [5 µM]
Cc1sc2nc(NCCc3cccs3)[nH]c(=O)c2c1C		87.7%	96.8%	96.1%		70.7%	75.3%	85.5%	90%	81.9%
CC1=C([Se]CC(OC(=O)[C@@H](CSSC(C)(C)C)NC(=O)C(C)(C)C)C(=O)NCCCCCC(=O)OCc2ccccc2)C(=O)c2ccccc2C1=O (some centres undefined)		2.42% (active)	-29.3% (active)	-10.9% (active)	-19.3% (active)		5.23% (active)	-24.2% (active)	-78.5% (active)	3% (active)
O=C(CNC(=O)c1cccc2ccccc12)Nc1ccccc1Cc1ccccc1		56.3% [5 µM]	49.6% [5 µM]	56.9% [5 µM]		38.2% [5 µM]	19.2% [5 µM]	54.9% [5 µM]	60.7% [5 µM]	20.4% [5 µM]
COc1ccc(N2CCN(CC(=O)N3CCN(c4nnc(-c5ccccc5)c(-c5ccccc5)n4)CC3)CC2)cc1		46.8%	64.7%	40.5%	76.5%	44.1%	1.56% (active)	35.3%	24.9%	32.4%
Clc1ccc2[nH]cc(-c3cncn3CCc3ccccc3)c2c1		57.2%	42.8%	66%	39%		51%	34.4%	42.2%	54.1%
Cc1sc2nc(N3CCCCC3)[nH]c(=O)c2c1C		99.2%	106%	103%		95%	88.8%	94.3%	96%	93.7%
OCCCc1n(Cc2ccc3ccccc3c2)c2ccccc2[n+]1Cc1ccc2ccccc2c1		8.7% (active)	37.5%	81.6%		46%	19.7%	47.6%	76.4%	30.8%
Cc1sc2nc(NCc3ccccc3)[nH]c(=O)c2c1C		68.5%	67%	84%		48.9%	44%	70.3%	74.6%	58.9%
O=C(O)CNC(=O)C1(N2C(=O)c3ccccc3C2=O)CCCC1		99%	99.6%	108%	98.5%	100%	101%	104%	94.1%	88.8%
NS(=O)(=O)c1ccc(-n2ncc3c(N/N=C/c4ccccc4)ncnc32)cc1		93%	93.6%	94.7%	53.4%	111%	71.4%	108%	68.8%	84.6%
